Reference: PubChem BioAssay AID588345 (Broad Institute, 2011)
The whole screen tested about 1,300 compounds, of which about 850 (65%) were called active. Inconclusive results (about 1%) are left out. No rule for the calls is given here. The set was probably picked from earlier hits. These entries were drawn from the full list. Results with a measured potency or affinity are listed apart.

Each compound was assayed against Dual specificity tyrosine-phosphorylation-regulated kinase 1A (Rattus norvegicus) (UniProt Q63470) (assay: Dyrk1A enzyme activity inhibition – biochemical, cherry-pick, plate reader, 2124-01, dose response (AID 588345)). Conditions: Dyrk1A kinase biochemical assay; series mostly up to 12 µM; activity change, negative = inhibition: at the top concentration.

| SMILES | activity change, negative = inhibition |
| --- | --- |
| Oc1ccc2c(ccc3[nH]cnc32)c1 | -2.1% (inactive) |
| COC(=O)NNC(=O)COc1ccc(Cl)cc1 | -0.602% (inactive) |
| NNc1nccc(Nc2ccccc2C(=O)O)n1 | -81.3% (inactive) |
| COc1nc(C)ccc1-c1noc(-c2ccccn2)n1 | -4.21% (inactive) |
| O=C(Cn1cc(COc2ccccc2C(F)(F)F)nn1)c1ccc(O)cc1 | -13.4% (inactive) |
| Cc1ccsc1/C=N/Nc1ncnc2nc[nH]c12 | -0.099% (inactive) |
| Fc1ccccc1/C=N/Nc1ncnc2nc[nH]c12 | 11.1% (inactive) |
| CCCCNC(=S)Nc1ccc2cn[nH]c2c1 | -0.332% (inactive) |
| O=c1c2c(O)cc(O)cc2oc2c(O)ccc(O[C@H]3O[C@@H](CO)[C@H](O)[C@@H](O)[C@@H]3O)c12 | 13.6% (inactive) |
| O=C1C=CC(O)(c2cc(=O)c3c(O)cc(O)cc3o2)C=C1 | -5.93% (inactive) |
| CS(=O)(=O)Nc1ccc(-c2ccc(/C=C3\SC(N)=NC3=O)o2)cc1 | -4.55% (inactive) |
| COc1ccc2c(Cl)c(C(N)=O)sc2c1 | 0.271% (inactive) |
| CSc1nc(SCC(=O)NCc2ccco2)c2c3c(sc2n1)CN(C)CC3 | -30.4% (inactive) |
| CC(C)Oc1ccc(C(CC(=O)NCc2ccco2)c2ccccc2)cc1 (stereo not given) | 6.23% (inactive) |
| COc1ccc2c(c1)[nH]c1c(Cl)ncnc12 | 5.9% (inactive) |
| CCOC(=O)c1ccc(NC(=S)Nc2ccc(Br)cc2N)cc1 | -4.3% (inactive) |
| COc1ccc(-n2ccc(-c3nn(-c4cccc(C(F)(F)F)c4)ccc3=O)n2)cc1 | 4.68% (inactive) |
| Cc1ccc(/C=c2\sc3n(c2=O)CN(c2ccc(Br)cc2)CN=3)o1 | -30.4% (inactive) |
| O=C(O)c1ccc2c(c1)S(=O)(=O)c1cc(Cl)ccc1C2=O | 6.12% (inactive) |
| CCCCn1c(NCCO)nc2ccccc21 | -2.66% (inactive) |
| Clc1ccc2[nH]c3c(c2c1)CCc1cn[nH]c1-3 | -37.9% (inactive) |
| Cc1ccccc1/C=N/Nc1ncnc2nc[nH]c12 | -20.2% (inactive) |
| CC(=O)c1ccc(NC(=S)Nc2ccc3cn[nH]c3c2)cc1 | -17.4% (inactive) |

| SMILES | activity change, negative = inhibition |
| --- | --- |
| COc1ccc(N=Nc2c(C)n[nH]c2C)cc1 | 4.04% (inactive) |
| N#CCC(N)=C(C#N)C#N | -1.58% (inactive) |
| CC1OC(OCC2OC(Oc3c(-c4ccc(O)cc4)oc4cc(O)cc(O)c4c3=O)C(O)C(O)C2O)C(O)C(O)C1O (stereo not given) | -20% (inactive) |
| CCCCn1c(N2CCC(Cc3ccccc3)CC2)nc2c1c(=O)[nH]c(=O)n2C | -5.72% (inactive) |
| COc1ccc(-c2ccc(=O)n(Cc3cccc([N+](=O)[O-])c3)n2)cc1 | -43.7% (inactive) |
| Cc1cccc(OCC(=O)Nc2nc3ccc([N+](=O)[O-])cc3s2)c1 | 5.01% (inactive) |
| CC1(C)Nc2ccc(O)cc2-c2c1ssc2=S | -1.72% (inactive) |
| CCC(C)CCN1C(Nc2ccccc2)=NC[C@@H]1Cc1ccccc1 (stereo not given in full) | -7.86% (inactive) |
| COc1ccc(N2C(=O)C3CCCN3C2c2cc(OC)c(OC)c(OC)c2)cc1 (stereo not given) | 1.89% (inactive) |
| CCOC(=O)C1CCCN(c2c(NCCCN3CCCC(C)C3)c(=O)c2=O)C1 (stereo not given) | -0.476% (inactive) |
| CCCOc1ccc(/C=N/NC(=O)CN2CCCCC2)cc1 | -2.8% (inactive) |
| COc1ccc(/C=C2\SC(N3CCc4ccccc4C3)=NC2=O)cc1 | -31.4% (inactive) |
| Cc1cccc(NC(=S)NN2CCN(C)CC2)c1 | -6.09% (inactive) |
| O=C1[C@H]2[C@H](C=CC[C@H]2C(=O)N2CCOCC2)CCN1Cc1ccccc1 | 5.23% (inactive) |
| CCOC(=O)C1CCCN(c2c(NCCN(C)Cc3ccccc3)c(=O)c2=O)C1 (stereo not given) | -7.74% (inactive) |
| COCCN=C1N[C@@H](c2cccc(C(F)(F)F)c2)C(C(=O)OC)=C(C)N1Cc1ccccc1 | -0.582% (inactive) |
| O=C1OCc2cccc3cccc1c23 | 4.49% (inactive) |
| Nc1ncnc(N)c1N=Nc1ccccc1 | 10.3% (inactive) |
| CCOC(=O)C1=C(C)OC(N)=C(C#N)C1c1ccc(O)c(OC)c1 (stereo not given) | 7.18% (inactive) |
| CCN(CC)c1ccc(/C=C2\C(=O)c3ccc(C(=O)O)cc3C2=O)cc1 | 4.65% (inactive) |
| O=c1[nH]c(=S)[nH]c2sccc12 | -5.08% (inactive) |
| O=C(COC(=O)c1cccs1)c1ccc2ccccc2c1 | -4.36% (inactive) |
| CCc1ccccc1NC(=O)C1CCCN(S(=O)(=O)c2ccc3c(c2)CC(C)N3C(C)=O)C1 (stereo not given) | -3.11% (inactive) |

| SMILES | activity change, negative = inhibition |
| --- | --- |
| CCOC(=O)C(Cc1ccc(O)cc1)NC(=O)CCc1c[nH]c2ccccc12 (stereo not given) | 0.971% (inactive) |
| CC(C)(C)[C@H]1C=C(C(=O)N2CCN(Cc3ccccc3)CC2)O[C@@H](OCCCCO)C1 | 0.688% (inactive) |
| COc1ccc2c(Cl)c(C(=O)N/N=C/c3cccnc3)sc2c1 | 7.43% (inactive) |
| COc1ccccc1NC(=S)N/N=C/c1ccc(O)cc1 | -0.12% (inactive) |
| Cc1ccc(CN2CCN(c3ncccn3)CC2)o1 | -2.31% (inactive) |
| O=C1CCN(CCCc2ccccc2)CCN1[C@H](CO)c1ccccc1 | 5.58% (inactive) |
| Oc1ccc(-c2nc3ncccn3c2Nc2ccc3c(c2)OCO3)cc1 | 0.488% (inactive) |
| O=[N+]([O-])c1ccc(O)c(C=NNc2ccc(S(=O)(=O)O)cc2)c1 | 2.14% (inactive) |
| Cc1cccc2nc(-c3cccc(NC(=O)c4ccc(Cl)cc4)c3)cn12 | -7.42% (inactive) |
| COc1ccc2c(c1)OC[C@H]1[C@H]2N2C(=O)CN(CC3CCCO3)C(=O)[C@@]2(C)[C@H]1c1ccccc1 (stereo not given in full) | 15.3% (inactive) |
| COc1ccccc1-c1sc2ccccc2c1C#Cc1ccc(N(C)C)cc1 | 11.4% (inactive) |
| O=C(O)c1cc(N/N=C/c2c(O)ccc3ccccc23)ccc1Cl | -0.869% (inactive) |
| COc1cccc(-c2noc(N)c2C#N)c1 | 4.6% (inactive) |
| N#Cc1c2ccc(O)cc2n2ccccc12 | -4.28% (inactive) |
| COc1ccc2c(c1)CCc1cn3nc(C)cc3nc1-2 | -83.2% (inactive) |
| COc1ccc2c(c1)CCc1cc(C(=O)O)sc1-2 | -18.2% (inactive) |
| COC(=O)c1sc2cnccc2c1N | -37.3% (inactive) |
| Brc1ccccc1C1=Nn2c(nnc2-c2ccccc2)SC1 | -4.23% (inactive) |
| COc1ccc(OC)c(C2=Nn3c(nnc3-c3ccco3)SC2)c1 | 10.8% (inactive) |
| CCOC(=O)C1CCCN(c2c(N3CCN(C4CCCCC4)CC3)c(=O)c2=O)C1 (stereo not given) | -3.65% (inactive) |
| CC(C)Oc1ccc(C2CNC(=O)C2)cc1 (stereo not given) | 5.01% (inactive) |
| COC(=O)c1[nH]c2cc(OC)ccc2c1N | -3.32% (inactive) |
| COC(=O)c1c(-c2ccc(S(C)(=O)=O)cc2)sc2ccc(OC)cc12 | 3.56% (inactive) |

| SMILES | activity change, negative = inhibition |
| --- | --- |
| Cc1ccc2c(c1)N(CC(=O)NC1CCCCC1)C(=O)c1cccnc1O2 | 5.4% (inactive) |
| CCCCN(CC)CCCNC(=O)c1cc2cc3ccc(OC)cc3nc2o1 | 14% (inactive) |
| COc1cccc(Cn2nnc(C(=O)NCCc3ccc(Cl)cc3)c2N)c1 | 4.5% (inactive) |
| COc1ccc2cc3cc(C(=O)NCCCN4CCC(C)CC4)oc3nc2c1 | -21.4% (inactive) |
| CCN1CCN(CCCNC(=O)c2cc3cc4ccc(OC)cc4nc3o2)CC1 | -30.7% (inactive) |
| COCCNC(=O)c1cc2cc3ccc(OC)cc3nc2o1 | -36.9% (inactive) |
| O=S1(=O)N=C(N(Cc2cccs2)c2ccc(O)cc2)c2ccccc21 | -39.4% (inactive) |
| CCCCC(=O)Nc1cc(Cl)ccc1C(=O)O | 2.42% (inactive) |
| CC(C)CC(NC(=O)C1CCC(C)CC1)C(=O)Nc1ccc2c(c1)OCCO2 (stereo not given) | -0.401% (inactive) |
| O=C(O)c1cc2ccccc2c2cc(Br)ccc12 | 6.75% (inactive) |
| CCOCC(=O)Nc1nc2c(s1)C(=O)CC(C)(C)C2 | -6.16% (inactive) |
| O=C1CCCc2c1cc(C(=O)NCCCN1CCOCC1)c(=O)n2-c1ccc(Cl)cc1 | 15.7% (inactive) |
| CCOc1ccccc1C(=O)Nc1ccccc1C(N)=O | 16.9% (inactive) |
| c1ccc2c(-c3nc(C4CCCCC4)no3)cc(-c3ccncc3)nc2c1 | -12.2% (inactive) |
| COc1cccc(C(=O)NNC(=O)/C=C/c2ccccc2)c1 | -0.825% (inactive) |
| O=C(/C=C/c1ccccc1)Nc1cccc(C(=O)NC2CC2)c1 | -23.3% (inactive) |
| O=C(O)/C=C/c1ccc2noc(-c3ccccc3)c2c1 | 9.02% (inactive) |
| Nc1nonc1-n1nnc(C(=O)N/N=C\c2ccncc2)c1CN1CCCCC1 | 16.2% (inactive) |
| COc1cc2cnc(-c3ccccc3)c(-c3ccc([N+](=O)[O-])cc3)c2cc1OC | 5.36% (inactive) |
| COC(=O)CSc1nc(N)c(C#N)c(C(C)C)c1C#N | 4.01% (inactive) |
| COc1ccc2nc3c(cc2c1)c(NC(=O)C1CCCO1)nn3CC(C)C (stereo not given) | -39% (inactive) |
| N#Cc1nc(-c2cccs2)oc1NCc1ccccc1Cl | 4.98% (inactive) |
| Cc1cccc(Cl)c1OCCCCn1ccnc1 | -0.832% (inactive) |

| SMILES | activity change, negative = inhibition |
| --- | --- |
| c1cncc(-c2nc(NCCCn3ccnc3)c3ccccc3n2)c1 | -32% (inactive) |
| COc1cc(O)c2c(=O)c3c(O)ccc(O)c3oc2c1 | 15.1% (inactive) |
| O=C(NN1C(=O)/C(=C/c2ccc(O)c([N+](=O)[O-])c2)SC1=S)c1ccccc1Cl | 12.1% (inactive) |
| CCCCOc1cccc(C(=O)NC(=S)Nc2ccc(Cl)c(C(=O)O)c2)c1 | 4.19% (inactive) |
| CSCC(=O)Nc1nc(-c2ccc3c(c2)OCCO3)cs1 | -45.8% (inactive) |
| CCC(=O)Nc1nc(-c2ccc3c(c2)OCCO3)cs1 | -27.9% (inactive) |
| CC(C)c1nnc(NC(=O)Cn2nc(-c3ccc4c(c3)OCCO4)ccc2=O)s1 | 5.79% (inactive) |
| c1ccc(Cc2nnc3sc(-c4ccc5c(c4)OCCO5)nn23)cc1 | 2.39% (inactive) |
| Cn1nnnc1Sc1ncnc2scc(-c3ccc[nH]3)c12 | 6.62% (inactive) |
| CCCn1cnc2scc(-c3ccc(OC)cc3)c2c1=O | 8.44% (inactive) |
| COCCCN(C(C)=O)c1nc(-c2ccc(OC)cc2)cs1 | 1.75% (inactive) |
| COc1cc(CO)cc(Br)c1OCc1cccnc1 | -1.47% (inactive) |
| COc1cccc(/C=N/n2c(COc3ccccc3)n[nH]c2=S)c1O | -73.5% (inactive) |
| COC(=O)C1=C(C)N(CCCC(=O)O)C(=O)NC1c1ccc(Cl)cc1 (stereo not given) | 1.53% (inactive) |
| COc1ccc(-n2c(C)nc3cc(C(=O)NCc4ccco4)ccc32)cc1 | 6.49% (inactive) |
| COc1ccc(-n2c(C)nc3cc(C(=O)NCc4ccc5c(c4)OCO5)ccc32)cc1 | -5.27% (inactive) |
| Cc1cccc(-n2nc3c(c2NC(=O)CCC2CCCCC2)CS(=O)C3)c1C (stereo not given) | 8.66% (inactive) |
| Cc1noc(NS(=O)(=O)c2ccc(N/C=C\C(=O)c3ccc(Br)cc3)cc2)c1C | 2.2% (inactive) |
| COc1ccc(C(=O)Nc2nc3ccccc3[nH]2)cc1S(=O)(=O)N1CCOCC1 | 6.37% (inactive) |
| C=CCN1C(=O)/C(=C/c2ccccc2)S/C1=N/c1nccs1 | 11.6% (inactive) |
| CC(C)(C)NC(=O)C(=O)NC(=O)c1c(F)cccc1Cl | -4.54% (inactive) |
| O=C(c1ccc2c(c1)OCCCO2)N1CCCCC1 | 3.39% (inactive) |
| CC(NC(=O)COC(=O)c1ccc([N+](=O)[O-])s1)c1ccccc1 (stereo not given) | -0.463% (inactive) |
